# About 79,000 compounds went through this panel and 15% of them were active in at least one assay; those are over-represented in the sample as a whole. A number with no mark means an inactive call. The source made the active and inactive calls. Rule as the data show it: active = growth inhibition above about 70%; inactive = the rest.
# Experiment: NCI Yeast Anticancer Drug Screen. Data for the mlh1 strain (AID 171);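 also: 0% = growth of vehicle-treated control cultures of the same strain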
# Conditions: S. cerevisiae mlh1 strain growth inhibition, hits give high values
# Procedure: Growth inhibition of yeast strains with defined genetic alterations is measured as a screen for potential anti-cancer activity. Selected strains with alterations in DNA damage repair or cell cycle control were exposed to compounds and growth inhibition was measured relative to vehicle treated controls. The strain used in this assay is mlh1
SMILES,growth inhibition (at 1.2 µM),growth inhibition (at 3.7 µM),growth inhibition (at 11.0 µM),growth inhibition (at 33.0 µM),growth inhibition (at 100.0 µM)
COc1cccc(/C=N/C(/N=C/c2cccc(OC)c2O)c2cccc(OC)c2O)c1O,0%,2%,7%,33%,97% (active)
O=C(COC(=O)c1ccccc1)c1ccc(Br)cc1,12%,17%,38%,99% (active),98% (active)
CCOc1c(N=Nc2ccccc2OC)c(C)nn1C(=S)S,-3%,0%,4%,4%,65%
COC(=O)C1(C)CCc2c(ccc3ccccc23)C1=O (stereo not given),-2%,2%,7%,5%,32%
CCCC(=O)Oc1c(C)cc([N+](=O)[O-])cc1[N+](=O)[O-],2%,12%,99% (active),99% (active),99% (active)
O=[N+]([O-])/C=C/c1cc(Cl)c(/C=C/[N+](=O)[O-])cc1Cl,36%,48%,68%,96% (active),92% (active)
O=c1[nH]c2ccc(Cl)cc2o1,-41%,-33%,-56%,-41%,-27%
CCn1c(O)c(C=Nc2ccccc2)s/c1=N/Nc1nc(-c2ccccc2)cs1,-2%,3%,3%,4%,12%
